The values that follow come from PubChem BioAssay (NCI).

Where “and” joins values, the source holds several entries; their conditions need not be identical. Equal values may be shown once. Compounds without any hit were thinned out: in the full panel of roughly 79,000, 15% have a hit. A number with no mark means an inactive call. Calls of active or inactive are those of the source. Rule as the data show it: active = growth inhibition above about 70%; inactive = the rest.

The nature of experiment [1]: NCI Yeast Anticancer Drug Screen. Data for the rad50 strain (AID 155).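 Also: 0% = growth of vehicle-only cultures of the same strain.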 Conditions: S. cerevisiae rad50 strain growth inhibition, stronger effect = higher value; at 50.0 µM unless noted. In outline:
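Inhibition values express reduced yeast growth in compound-treated cultures relative to vehicle-treated controls.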

A short description of experiment [2]: NCI Yeast Anticancer Drug Screen. Data for the mec2-1 strain (AID 157). Conditions: S. cerevisiae mec2-1 strain, stronger effect = higher value; at 50.0 µM unless noted. In outline:
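Growth inhibition is read against vehicle-treated controls after compound exposure of the mec2-1 yeast strain, which is defective in DNA damage repair or cell cycle control.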

Experiment [3] is described as follows: NCI Yeast Anticancer Drug Screen. Data for the sgs1 mgt1 strain (AID 161).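 Also: 0% = growth of cultures given vehicle only.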 The following applies: S. cerevisiae sgs1 mgt1 strain, stronger effect = higher value; at 50.0 µM unless noted. An outline of the steps: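 Yeast cells carrying a defined DNA-repair defect were exposed to test compounds. Growth inhibition was measured relative to vehicle-treated controls.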
Experiment [4] in a line: NCI Yeast Anticancer Drug Screen. Data for the cln2 rad14 strain (AID 165).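 Also: 0% = growth equal to vehicle treated cultures.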 The following applies: S. cerevisiae cln2 rad14 strain, stronger effect = higher value; at 50.0 µM unless noted. An outline of the steps:
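Growth inhibition, relative to vehicle-treated controls, is the read-out. The test organism is a yeast strain with defined genetic alterations, cln2 rad14.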

The nature of experiment [5]: NCI Yeast Anticancer Drug Screen. Data for the bub3 strain (AID 167). The following applies: S. cerevisiae bub3 mutant strain, stronger effect = higher value; at 50.0 µM unless noted. In outline: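 Steps: expose the mutant yeast strain to compound; grow alongside vehicle-treated cultures; measure growth; express inhibition against the vehicle cultures.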
Experiment [6] is described as follows: NCI Yeast Anticancer Drug Screen. Data for the mlh1 rad18 strain (AID 175). Conditions: S. cerevisiae mlh1 rad18 strain growth inhibition, stronger effect = higher value; at 50.0 µM unless noted. An outline of the steps:
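Cells of a genetically altered yeast strain, deficient in DNA damage repair, were treated with compound. Their growth was then compared with that of vehicle-treated cultures to give inhibition.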

With `Cc1[nH]n(-c2ccc(Cl)cc2)c(=O)c1N=Nc1cccc(C(F)(F)F)c1`, the growth inhibition in experiment [1] is 21.8%; in experiment [2], 2.05%; in experiment [3], 2.1%; in experiment [4] it was 7.45%; in experiment [5], -2.05%; in experiment [6], 2%.

Regarding `CN(C(=O)c1ccc([N+](=O)[O-])cc1)C(c1ccco1)P(=O)(c1ccccc1)c1ccccc1` (stereo not given), the growth inhibition in experiment [1] is 71.1% (active); in experiment [2], 36.4%; in experiment [3], 56.5%; in experiment [4] it was 0.4%; in experiment [5], 46.2%; in experiment [6], 26.4%.

Regarding `O=C(O)c1ccc(C(=O)NCCCN(CCCCN(CCCNC(=O)c2ccc(C(=O)O)c(O)c2O)C(=O)c2ccc(C(=O)O)c(O)c2O)C(=O)c2ccc(C(=O)O)c(O)c2O)c(O)c1O`, the growth inhibition in experiment [1] is 11.2%; in experiment [2], 16.1%; in experiment [3], 20.3%; in experiment [4], -31.3%; in experiment [5], 0.35%; in experiment [6] it was 24.9%.

Turning to `CCCCC/C([O-])=C1/C(=O)N(c2ccccc2)N=C1C.CCCCC/C([O-])=C1/C(=O)N(c2ccccc2)N=C1C.[Cu+2]`, the growth inhibition in experiment [1] was 2.1%; in experiment [2], 0.75%; in experiment [3] it was -13.7%; in experiment [4], -6.1%; in experiment [5], -2.75%; in experiment [6], 7.75%.

For the compound `Clc1ccc(C2ON=C(c3ccccc3)N2C23CC4CC(CC(C4)C2)C3)cc1Cl` (stereo not given), the growth inhibition is 5.65% in experiment [1]; -17.6% in experiment [2]; 2.8% in experiment [3]; -20% in experiment [4]; -7.9% in experiment [5]; -1% in experiment [6].

In the case of `Brc1ccc(SSc2ccc(Br)cc2)cc1`, the growth inhibition was -12.8% and 3.2% in experiment [1]; 13.1% and -10.3% in experiment [2]; 3.45% and 5.3% in experiment [3]; -18.4% and -5.5% in experiment [4]; -3.15% and 9.8% in experiment [5]; 18.8% and 2.65% in experiment [6].

Consider `O=C1CN(c2cccc(C(F)(F)F)c2)C(=O)CN1/N=C/c1ccc[nH]1`, for which the growth inhibition in experiment [1] is -27.7%; in experiment [2], -3.25%; in experiment [3], 9.45%; in experiment [4], 15.8%; in experiment [5] it was -7.1%; in experiment [6], -5.4%.

On to `CCCCCSC(=O)C(N)=O`, for which the growth inhibition in experiment [1] was 10.9%; in experiment [2], 7.45%; in experiment [3], 6.7%; in experiment [4] it was -25.8%; in experiment [5] it was -7.45%; in experiment [6], 4%.

Regarding `COc1ccc(C(OC(=O)Oc2ccccc2)c2ccccc2)cc1` (stereo not given), the growth inhibition in experiment [1] was -9.1%; in experiment [2], 6.55%; in experiment [3], -6.9%; in experiment [4], -20.1%; in experiment [5] it was -16.4%; in experiment [6], 7%.

With `O=C(Nc1nccs1)c1ccccc1F`, the growth inhibition in experiment [1] is 3.8%; in experiment [2], -0.9%; in experiment [3], -12.2%; in experiment [4] it was -53.3%; in experiment [5], -8.45%; in experiment [6], -3.15%.

As to `CCCCNC(=O)/C(=C\c1ccc(OC)c(OC)c1)NC(=O)c1ccccc1`, the growth inhibition in experiment [1] was -63.5%; in experiment [2] it was -55.3%; in experiment [3], -34.4%; in experiment [4] it was -1.75%; in experiment [5], -35%; in experiment [6] it was -21.6%.

As for `O=C(O)CCN(CCCCN(CCC(=O)O)CCC(=O)O)CCC(=O)O`, the growth inhibition is 4.7% in experiment [1]; 7.05% in experiment [2]; -10.7% in experiment [3]; 1.4% in experiment [4]; 1.25% in experiment [5]; -4.15% in experiment [6].

Consider `O=C1CCCCCCCCCCCCCCCCC1`, for which the growth inhibition in experiment [1] was -13.3%; in experiment [2], -5.85%; in experiment [3] it was -11.3%; in experiment [4], -7.25%; in experiment [5], -2.15%; in experiment [6], -13.9%.

`COc1cc2c(c(OC)c1OC)-c1ccc(OC)c(=O)cc1[C@@H](NC=O)CC2`: the growth inhibition in experiment [1] was -11%; in experiment [2], -14.5%; in experiment [3], -22.9%; in experiment [4] it was 4.15%; in experiment [5], -8.05%; in experiment [6], -29.8%.

As to `CC1=NCC23CC(=O)C4C(CCC5(C)CC(O)CCC45C)C2CCC13` (stereo not given), the growth inhibition in experiment [1] was 0.85%; in experiment [2], -0.95%; in experiment [3], 7.6%; in experiment [4], -36.6%; in experiment [5], 20.4%; in experiment [6] it was 1.9%.

`CC(=O)CC(C[N+](=O)[O-])c1ccccc1` (stereo not given): the growth inhibition was -4.7% in experiment [1]; -0.8% in experiment [2]; -4.65% in experiment [3]; -28.5% in experiment [4]; -21.6% in experiment [5]; -6.9% in experiment [6].

As for `O=C(Oc1cc2c(cc1Br)OCO2)c1cccc2ccccc12`, the growth inhibition in experiment [1] is 0.85%; in experiment [2] it was -30.3%; in experiment [3] it was 9.8%; in experiment [4], -48.7%; in experiment [5], 6.95%; in experiment [6], -27.2%.

`CCOc1cc(C=O)c2c(ccc3ccc(OC)c(OC)c32)c1OC`: the growth inhibition in experiment [1] was 86.5% (active); in experiment [2], 90.8% (active); in experiment [3], 84.7% (active); in experiment [4], 83.5% (active); in experiment [5], 82.4% (active); in experiment [6], -11.8%.

As to `Cc1ccc(S(=O)(=O)N2CCCSCC2)cc1`, the growth inhibition was -11.6% in experiment [1]; -6.7% in experiment [2]; -17.5% in experiment [3]; -6.95% in experiment [4]; -11.6% in experiment [5]; -16.1% in experiment [6].

Regarding `O=C1c2ccc3c4ccccc4n(-c4ccccc4)c3c2C(=O)N1c1ccc(Cl)cc1`, the growth inhibition is -11.8% in experiment [1]; -2.95% in experiment [2]; -26.2% in experiment [3]; 24.9% in experiment [4]; -18.4% in experiment [5]; -7.05% in experiment [6].
